Methyltransferases – Primary Screen for Target Class Profiling of Small Molecule Inhibitors of Methyltransferases. purified enzyme, MTase-Glo SAH luminescence; hits give low values. calls only at 40 µM. 25,000 compounds, 3.9% hits; call rule not given here
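Each enzyme was assayed with SAM and its substrate. SAH formation detected by MTase-Glo luminescence; single-point 40 uM screen[…].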
MTase-Glo counter – Counterscreen for Target Class Profiling of Small Molecule Inhibitors of Methyltransferases; shares compounds with Methyltransferases; MTase-Glo coupled enzymes, SAH conversion luminescence, no MTase; Potency, µM (doses to about 57.3 µM), hits mostly inhibitors; 180 compounds, 6% hits; AID 1745851, 2022; active = well fitted inhibition curve with a large enough effect
Of the large screens only hits and unclear results are named; the others gave an inactive call (follow-up assays come after a bar, where shown); ! = a repeat was not active. This excerpt belongs to a sample that is enriched for hits.

COc1ccc(C(C)NC(=O)c2c(C)sc3ccn(C)c(=O)c23)cc1 (configuration not stated)	none
CC(N)(Cc1ccc(O)c(O)c1)C(=O)O (configuration not stated)	Methyltransferases active
Cc1ccc(Cn2c(=O)c3ccccc3n3c(CCC(=O)N4CCN(C5CCCCC5)CC4)nnc23)cc1	none
CCCn1c(=O)c2ccc(C(=O)NC(C)CC)cc2n2c(=O)n(CC(=O)NC(C)(C)C)nc12 (configuration not stated)	none
O=C(CCc1nnc2ccc(NCCCN3CCCC3=O)nn12)NCc1ccc(F)cc1	none
CC(C)COC(=O)c1ccc2c(c1)C1C=CCC1C(c1ccc(Cl)cc1)N2 (configuration not stated)	none
Cc1ccc(N2CCN(S(=O)(=O)c3ccc4[nH]c(=O)[nH]c4c3)CC2)c(C)c1	none
COc1ccc(C2(O)CCC(N3CC[C@@H](NC(=O)CNC(=O)c4cccc(C(F)(F)F)c4)C3)CC2)cn1 (some centres not stated)	Methyltransferases active
CCCN1C(=O)c2c(C(=O)Nc3cccc(Cl)c3)ncn2CC1(C)C(=O)NCc1ccc(OC)cc1 (configuration not stated)	none
COC(=O)c1ncn2c1C(=O)N(CCc1cccs1)C(C)(C(=O)NC1CCCC1)C2 (configuration not stated)	none
CCn1cnnc1CC1CCN(S(=O)(=O)c2ccc(OC)cc2)CC1	none
CC(C)N1C(=O)c2cc3occc3n2CC1(C)C(=O)NC1CCCCCCC1 (configuration not stated)	none
CC(=O)NC(Cc1ccccc1)C(=O)NC(C(=O)O)C(C)C (configuration not stated)	none
CCCn1c(=O)c2ccc(Cl)cc2n2c(=O)n(CC(=O)Nc3cc(C)cc(C)c3)nc12	none
COCCCNC(=O)C1(C)Cn2nc(-c3ccccc3)cc2C(=O)N1Cc1cc(OC)ccc1OC (configuration not stated)	none
CCOc1ccccc1CN1C(=O)c2cc3oc(C)cc3n2CC1(C)C(=O)NC1CCCCCCC1 (configuration not stated)	none
CCCc1nc(CN(CC)C(=O)c2ccc(NC(=O)C3CCC3)cc2)no1	none
COc1cccc(CNC(=O)c2cc3n(n2)CC(C)(C(=O)NCc2ccc(F)cc2)N(C)C3=O)c1OC (configuration not stated)	none
CCOC(=O)c1cc2n(n1)CC(C)(C(=O)NC1CCCC1)N(c1cc(Cl)ccc1C)C2=O (configuration not stated)	none
CC1CCC(NC(=O)C2(C)Cn3c(cc4occc43)C(=O)N2C2CCCCCC2)CC1 (configuration not stated)	none
CCOC(=O)c1cc2n(n1)CC(C)(C(=O)NCc1ccc(C)cc1)N(c1cc(C)cc(C)c1)C2=O (configuration not stated)	none
Cc1coc2c1C(=O)C(=O)c1c-2ccc2c1CCCC2(C)C	Methyltransferases active
CCCCN(C)C(=O)c1c(C)sc2ccn(CCC)c(=O)c12	Methyltransferases active | MTase-Glo counter inactive
CC(C)NC(=O)c1ccc2c(=O)n(C(C)C)c3nn(Cc4ccc(N5CCCC5=O)cc4)c(=O)n3c2c1	none
Cn1c2c(c3ccccc31)C(C(=O)NCc1ccccc1)N(c1cccc(C(F)(F)F)c1)C(=O)CS2 (configuration not stated)	none
Cc1ccccc1Cn1nc2n(CC(C)C)c(=O)c3ccc(C(=O)NC4CCCCC4)cc3n2c1=O	none
CCOC(=O)c1cc2n(n1)CC(C)(C(=O)NC1CCCCC1)N(c1cccc(OC)c1)C2=O (configuration not stated)	none
COc1ccc2c(c1)CC(NS(=O)(=O)c1ccc(Cl)cc1)CO2 (configuration not stated)	none
CC1(C(=O)NC2CCCCC2)Cn2c(ccc2-c2ccccc2)C(=O)N1CCCN1CCOCC1 (configuration not stated)	none
Cn1c(=O)c(-c2c(Cl)cccc2Cl)cc2cnc(Nc3ccc(N4CCOCC4)cc3)nc21	none
CC(C)CNC(=O)c1ccc2c(=O)n(CC(C)C)c3nn(Cc4ccc(F)cc4Cl)c(=O)n3c2c1	none
CN1C(=O)c2cc(C(=O)NCc3ccc(F)cc3)nn2CC1(C)C(=O)NC1CCCC1 (configuration not stated)	none
CCN1c2cc(C(=O)Nc3cccc(F)c3)ccc2C(=O)N2CCCC21 (configuration not stated)	none
COc1cccc(C(=O)Cn2nc3n(C(C)C)c(=O)c4ccc(C(=O)NCC(C)C)cc4n3c2=O)c1	none
CCCn1c(=O)c2ccc(C(=O)NC3CCCC3)cc2n2c(=O)n(Cc3ccc(F)cc3)nc12	none
Cc1ccc(NC(=O)c2sc(=S)n3c2[nH]c(=O)c2cc(Cl)ccc23)c(C)c1	none
O=C(O[C@@H]1O[C@H](CO)[C@@H](O)[C@H](O)[C@H]1O)c1c(O)cc(O)cc1/C=C/c1ccccc1	Methyltransferases active
CCOC(=O)c1cc2n(n1)CC(C)(C(=O)NC1CCCC1)N(c1ccc(Cl)cc1C)C2=O (configuration not stated)	none
CC1CCC(NC(=O)C2(C)Cn3c(cc4occc43)C(=O)N2CCCN2CCCCC2C)CC1 (configuration not stated)	none
COC(=O)Cn1c(=O)oc2cc(S(=O)(=O)NCCc3cccs3)ccc21	none
CCCn1c(=O)c2cc(Cl)ccc2n2c(SCC(=O)Nc3ccc(C)cc3C)nnc12	none
Cc1cnc(Nc2cccc(CN3CCOCC3)c2)nc1Nc1cccc(S(=O)(=O)NC(C)(C)C)c1	none
CCC(C)NC(=O)CSc1nnc2n(CC(C)C)c(=O)c3ccccc3n12 (configuration not stated)	none
Cc1coc2c1C(=O)C(=O)c1c-2ccc2c(C)cccc12	none
CCc1cc2c(cc3n2CC(C)(C(=O)NC2CCCCC2)N(Cc2cccs2)C3=O)s1 (configuration not stated)	none
CC(C)OCCCn1c(=O)c2ccccc2n2c(CCC(=O)NC(C)c3ccccc3)nnc12 (configuration not stated)	none
COc1ccc(N2C(=O)c3cc(C(C)(C)C)nn3CC2(C)C(=O)NCc2ccccc2)cc1 (configuration not stated)	none
CC(C)Cn1c(=O)c2ccccc2n2c(SCC(=O)N3CCN(c4ccc(F)cc4)CC3)nnc12	none
CCCn1c(C)cnc1CC1CCN(C(=O)NCc2ccc(OC)cc2)C1 (configuration not stated)	Methyltransferases active | MTase-Glo counter inactive
COc1cccc(NC(=O)Cn2c(=O)oc3cc(S(=O)(=O)N4CCCCC4C)ccc32)c1 (configuration not stated)	Methyltransferases active
O=C(O)CNC(=O)C(CS)Cc1ccccc1 (configuration not stated)	Methyltransferases active
C=CCc1ccc(O[C@@H]2O[C@H](CO[C@@H]3O[C@@H](C)[C@H](O)[C@@H](O)[C@H]3O)[C@@H](O)[C@H](O)[C@H]2O)cc1	none
O=C1Nc2ccc(I)cc2/C1=C/c1cc(Br)c(O)c(Br)c1	Methyltransferases active
CCCCN1C(=O)c2cc(C(=O)Nc3ccc(C)cc3Cl)nn2CC1(C)C(=O)NC1CCCC1 (configuration not stated)	none
COc1cc(C(=O)O)ccc1NC(=O)[C@@H]1N[C@@H](CC(C)(C)C)[C@](C#N)(c2ccc(Cl)cc2F)[C@H]1c1cccc(Cl)c1F	Methyltransferases active
COc1ccccc1CNC(=O)C1(C)Cn2nc(-c3ccccc3)cc2C(=O)N1c1ccc(Cl)cc1 (configuration not stated)	none
Cc1cc2c(cc1CC(=O)c1sccc1S(=O)(=O)Nc1onc(C)c1Cl)OCO2	Methyltransferases active!
Cc1cccc(N2CCN(C(=O)c3ccc4c(=O)[nH]c5c(C(=O)NC(C)C)sc(=S)n5c4c3)CC2)c1C	Methyltransferases active
O=C(Nc1ccccc1)N1Cc2c(sc3c2CCCC3)-n2cccc2C1c1ccc(Cl)cc1 (configuration not stated)	none

Screening results from PubChem BioAssay.
